BoNT-F LC inh: inhibitors of Botulinum neurotoxin F light chain protease. Multiplex microsphere protease cleavage assay, flow cytometry. inhibition, % at 10 µM. 360,000 compounds, 0.22% hits. AID 588497; in the data active means inhibition above about 35%, passing the limit was not always enough; inconclusive means no clear call, values can overlap the other calls; further: plate controls were buffer without enzyme for full effect and enzyme alone for no effect
BoNT A protease: inhibitors of Botulinum neurotoxin A light chain protease; 360,000 compounds, 0.17% hits; AID 588499; multiplex microsphere protease substrate cleavage, flow cytometry; inhibition, % at 10 µM; further: plate controls were buffer without enzyme for full effect and enzyme alone for no effect
Vc quorum ag: induces V. cholerae light production without autoinducers; 350,000 compounds, 0.16% hits; V. cholerae BH1578 lux reporter, luminescence, 6 h; activation, % at 18.7 µM; AID 588436; in the data active means activation mostly above about 9.7%, no sharp cut-off; inconclusive means no clear call, values can overlap the other calls; inactive means mostly below about 3.7%
Bead autofluor: flagged as autofluorescent in microsphere protease counterscreen; compound autofluorescence counterscreen, microsphere flow cytometry; stronger effect = higher value; fluorescence intensity (test concentration not listed); 360,000 compounds, 3.1% hits; AID 624483; in the data active means fluorescence intensity above about 16000; inconclusive means no clear call, values can overlap the other calls
Anthrax LF prot: blocks Bacillus anthracis lethal factor protease | AID 588501 | inhibition, % at 10 µM | multiplex microsphere protease cleavage assay, LF | 360,000 compounds, 0.12% hits; further: plate controls were buffer without enzyme for full effect and enzyme alone for no effect
Active calls of the source: *; i = inactive; u = inconclusive; x = no result given; ! = a repeat was not active. An excerpt weighted towards active compounds, which were near 3.5% of everything screened. Unless noted, no stated cut-off is given here; in the data, active means inhibition above about 30%; inconclusive means no clear call, values can overlap the other calls; inactive means below that.

SMILES | BoNT-F LC inh | BoNT A protease | Vc quorum ag | Bead autofluor | Anthrax LF prot
COc1ccc(CC(=O)NCC2CCCN(Cc3cccc(SC)c3)C2)cc1 (configuration not stated) | u | -11 | 0 | 7204 | -4
Cc1c(Br)c([N+](=O)[O-])nn1C(C)C(=O)NCc1cccnc1 (configuration not stated) | 0 | -1 | 0 | 20382* | -8
O=C(Nc1cccc(Cl)c1)OCc1cn(-c2ccc(Cl)cc2)nn1 | -7 | -2 | -2 | 16617* | -3
COc1ccccc1-[n+]1c(C)cc(/C=C2\Sc3ccccc3N2C)cc1C | -2 | 88* | i | 7146 | 40*
CN1CCN(C(=O)c2cccn(Cc3c(Cl)cccc3Cl)c2=O)CC1 | -25 | -12 | i | 3862 | 6
Cc1ccc(Cn2nnc3c(=O)[nH]c(C4CCN(C(=O)c5cccs5)CC4)nc32)cc1 | -3 | -1 | 3 | 23099* | 0
Cc1ccc(OCC(=O)NCc2n[nH]c(=O)c3ccccc23)cc1 | -2 | 0 | i | u | -1
Cc1ccc(C)c(NC(=O)C2CCCC2)c1 | -4 | -1 | 0 | 6514 | -15
Cn1c(=O)c2c(nc(NCc3ccc4c(c3)OCO4)n2Cc2ccc(F)cc2)n(C)c1=O | 12 | 8 | -2 | 18743* | -6
CC(NC(=O)c1ccc(N(C)C)cc1)C(c1cccs1)N1CCN(C)CC1 (configuration not stated) | 8 | 0 | -3 | 7681 | -5
CC(C)CCSc1nc(N2CCOCC2)c2c(c1C#N)CC(C)(C)OC2 | 4 | 4 | 1 | 19440* | -11
CCN1CCN(C(c2cccs2)C(C)NC(=O)c2ccco2)CC1 (configuration not stated) | 2 | 0 | -1 | 23437* | 0
Cc1cccc(C)c1OCC(=O)Nc1ncn[nH]1 | -10 | -1 | 0 | 9386 | -8
O=C1CSc2ccccc2N1Cc1ccccc1F | -3 | -2 | 0 | 24057* | 2
COC(=O)c1ccc(-c2nc(O)c(C)s2)cc1 | -2 | 0 | 0 | 2531 | 0
CSc1ccccc1NC(=O)c1ccccc1N(C)S(C)(=O)=O | -5 | -2 | i | 22950* | -5
COc1cc(N(C)C)c([N+](=O)[O-])cc1C(=O)N1CCOCC1 | 3 | 0 | -1 | 4486 | -1
Cc1ccc(C(=O)C[n+]2cc(-c3ccc(C)cc3)n3c2CCCCC3)cc1 | -7 | -7 | 1 | 22561* | -2
COc1cccc(-n2c(SCC(=O)Nc3sc4c(c3C(N)=O)CCC4)nc3ccccc3c2=O)c1 | -2 | -1 | -4 | 16606* | -3
CN1CCN(c2ccccc2NC(=O)c2cc3ccccc3o2)CC1 | 0 | 3 | i | 21317* | 1
Cc1cc(C)n(Cc2ccc(NC(=O)c3c([N+](=O)[O-])c(C)nn3C)cc2)n1 | 4 | 4 | i | 21819* | -2
CCCCSCc1ccc(C(=O)O)o1 | 6 | 3 | i | 20913* | 0
N#Cc1cc2c(nc1SCC(=O)O)CCCCC2 | -6 | 0 | 0 | 4649 | -4
Cc1cc2c(c(=O)n1Cc1cccnc1)C(c1ccccc1)C(C#N)=C(N)O2 (configuration not stated) | -10 | 1 | i | 3096 | -10
O=C(COC(=O)C1=COCCO1)Nc1ccc(Br)cc1Br | -6 | 0 | i | 6339 | 0
SMILES | BoNT-F LC inh | BoNT A protease | Vc quorum ag | Bead autofluor | Anthrax LF prot
O=C1C(Cl)=C(NCCc2ccccc2)C(=O)N1CCc1ccccc1 | -8 | 1 | -2 | 4587 | -3
CCc1ccccc1N(CC(=O)NCc1ccc(OC)cc1)C(=O)CCC(=O)Nc1ccccn1 | -3 | -2 | 0 | 5288 | 4
O=C(NCCCCNC(=O)c1ccc(Cl)s1)c1ccc(Cl)s1 | 4 | 0 | 0 | 3266 | 0
Nc1ccnn1C1CCNCC1 | 13 | 8 | i | 19137* | 2
COc1ccc(C2=NOC(C(=O)N3CCCCCC3)C2)cc1OC (configuration not stated) | -7 | 0 | 0 | 11367 | -4
NC(=O)C[C@H](NC(=O)c1ccc(Cl)cc1)C(=O)OCc1ccccc1 | 10 | 0 | -1 | 3693 | -6
O=C(O)CCCN1C(=O)/C(=C\c2ccc(-c3nc4ccccc4s3)o2)SC1=S | 6 | 41* | i | 4325 | 28
CN1C=CC2=C(C#N)C(N)C(C#N)(C#N)[C@H](c3ccccc3)[C@H]2C1 (some centres not stated) | 0 | 0 | i | 16327* | 0
C[C@@H]1Cc2[nH][nH]c(=O)c2[C@H](c2ccc(Cl)cc2)O1 | 2 | 0 | x | 5531 | 0
C=C1CC2C=C(NC(C)=O)CC(C1)C2 (configuration not stated) | -1 | 0 | 1 | 22238* | -3
Cc1ccc(C2=N/C(=C\c3cccs3)C(=O)N2Nc2ccccc2)cc1 | 51* | 120* | 3 | 2321 | 64*
Cc1ccc(CNC(=O)c2cccc(-n3cnnn3)c2)cc1 | 0 | 0 | 0 | 23751* | 0
Cc1ccc(C(=O)c2c(C)oc3c2C(=O)C(=O)c2ccccc2-3)cc1 | 11 | 20 | i | 2292 | 18
Cc1c(NC(=O)NCc2ccccc2)c(=O)n(-c2ccccc2)n1C | 2 | 2 | 0 | 22336* | -2
CCOc1ccc(C(=O)NC(=S)Nc2ccccc2N2CCC(C)CC2)cc1[N+](=O)[O-] | -2 | 0 | i | u | 0
CC(C)OC(=O)C1C2C=CC3(CN(C(C)c4ccc(Br)cc4)C(=O)C13)O2 (configuration not stated) | -4 | 0 | 1 | 5547 | 1
CCc1ccccc1NC1Nc2cc(C)nn2S1 (configuration not stated) | -5 | -1 | 0 | 3877 | -2
Cc1cnc(C(=O)Nc2ccc(F)c(F)c2)cn1 | -3 | 0 | i | 4708 | -1
O=C(CCCc1ccccc1)NCCCN1CCOCC1 | 4 | 2 | i | 22241* | 3
Cc1ccc(CNC(=O)C2CCC(=O)N(Cc3ccccc3F)C2)s1 (configuration not stated) | 5 | -3 | -1 | 5051 | -4
Cc1cccn2c(=O)c3cc(C(N)=S)c(=N)n(CCCOC(C)C)c3nc12 | -57 | 41* | 0 | 3782 | -36
Cc1noc(C)c1COc1cccc(C(=O)OC(C)C(=O)Nc2ccc3c(c2)OCO3)c1 (configuration not stated) | 0 | 4 | -1 | 19670* | 0
CC(C)CCNC(=O)C(c1ccco1)N(Cc1ccccc1)C(=O)c1snc(C(N)=O)c1N (configuration not stated) | 2 | 2 | 0 | 22391* | -3
COC(=O)Cn1cnc2c(C#N)c3n(c2c1=O)CCCCC3 | 0 | 0 | -2 | 23066* | 1
CC1(C)CC(=O)c2cc(OCC(=O)O)ccc2O1 | -4 | -2 | 0 | 24044* | -7
COCCN(C(=O)CC(C)(C)C)c1nnc(-c2cccnc2)s1 | -3 | -1 | 0 | 2496 | -12
CCOC(=O)c1ccc(NC(=O)Nc2c(C)n(C)n(-c3ccccc3)c2=O)cc1 | 3 | 0 | -4 | 5938 | -2

From PubChem BioAssay
